About 83,000 compounds went through this panel and 20% of them were active in at least one assay; those are over-represented in the sample as a whole.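 Method: cells in 96-well plates; compound added at one concentration; 48 h incubation; percent growth measured; values under 10 scored active.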 Unmarked numbers belong to inactive results. The source made the active and inactive calls.

This is an account of results in PubChem BioAssay (NCI).

The subject of this experiment is 786-0 renal. Nature of the experiment: NCI-60 one-dose screen, 48 h (100 = growth as untreated, 0 = no growth, -100 = all killed). As to conditions: 10 µM unless noted.
As to `CCOC(=O)c1ccc(N(CCC(=O)O)C(C)=O)cc1`, the growth is 104%.

Regarding `Nc1c(C(=O)Nc2cccc(Cl)c2)sc2ncc(Br)cc12`, the growth is 76.1%.

`CSC(=S)N/N=C(\C)c1ccccn1`: the growth is 16.9%.

In the case of `CC(=O)O[C@H]1[C@H](CC#CC#CC[C@@H]2C[C@]3(C)[C@H]4CC=C5[C@H]6[C@@H](C)[C@H](C)CC[C@]6(C(=O)NCCCCCCCCN)CC[C@@]5(C)[C@]4(C)CC[C@H]3C(C)(C)[C@H]2OC(C)=O)C[C@]2(C)[C@H]3CC=C4[C@H]5[C@@H](C)[C@H](C)CC[C@]5(C(=O)NCCCCCCCCN)CC[C@@]4(C)[C@]3(C)CC[C@H]2C1(C)C`, the growth is 103%.

For `CC(C)COC(=O)NC(C)(C)C`, the growth is 98.1%.

As to `CCC(=O)NC(O)C(Cl)(Cl)C(C)Cl` (centres undefined), the growth was 101%.

As for `C#CCNC(=S)N/N=C(\C)c1ccccn1`, the growth was 4.03% (active).

As to `COc1ccc(-c2nnc(SCC(=O)Nc3ccc(C(=O)/C=C/c4ccc(Cl)cc4)cc3)n2-c2ccccc2)cc1`, the growth is 97.4%.

Regarding `CC1CCN(Cc2ccc(NC(=O)c3cc4ccc5cccnc5c4[nH]3)cc2)CC1`, the growth was 36.8%.

On to `CC(C)N1CCN(c2ccncc2S(=O)(=O)N2CCN(C)CC2)CC1`, for which the growth was 98.6%.

`O=C(/C=C/c1ccccc1)n1c(-c2ccccc2)nc2ccccc21`: the growth is 100%.

For the molecule `COC1CC(N)C2OC(c3ccccc3)OCC2O1` (centres undefined), the growth is 103%.

As to `COc1cccc(NC(=O)[C@H](C(C)C)n2c(=O)[nH]c3ccccc3c2=O)c1`, the growth is 105%.

As for `COc1ccc(-c2cnc3ccnn3c2-c2cc(OC)c(OC)c(OC)c2)cc1`, the growth is 40.3%.

Consider `COc1cc2cc(C(=O)Nc3ccccc3)c(N)nc2cc1OC`, for which the growth is 21.2%.

With `O=C(C=P(c1ccccc1)(c1ccccc1)c1ccccc1)CCl`, the growth was -75.8% (active).

With `CCCCCCCCCCCCCCCCS(=O)(=O)Nc1cc(C(=O)NN)cc(C(=O)NN)c1`, the growth was 96.2%.

On to `COS(=O)(=O)CCN(CCOS(C)(=O)=O)S(C)(=O)=O`, for which the growth is 97.9%.

`CCn1c(CN2CCN(Cc3ccccc3)CC2)nc2cc(NC(=O)c3cccs3)ccc21`: the growth was -67.8% (active).

Regarding `CC(=O)c1ccc(-n2c(-c3cc(-c4ccsc4)n[nH]3)n[nH]c2=S)cc1`, the growth was 101%.

Consider `CCN(CC)Cc1cc(Nc2ccnc3cc(Cl)ccc23)cc(-c2ccc(Cl)cc2)c1O`, for which the growth is 55%.

Regarding `O=C(NCC(c1ccsc1)N1CCCCCC1)c1ccc(C(F)(F)F)cc1` (centres undefined), the growth was 96.9%.

Regarding `COc1cc(NC(C)CCCN)c2ncccc2c1Oc1ccc(Cl)cc1` (centres undefined), the growth is 67.3%.

In the case of `O=C(c1ccccc1)N(CCCCl)C(=O)N(CCCCl)C(=O)c1ccccc1`, the growth was 94.6%.

Consider `COc1ccc(C2=CC(c3ccc(OC)cc3Br)N3C=CSC3=N2)cc1` (centres undefined), for which the growth was 83.7%.

As for `CC(=O)c1nn(-c2ccccc2)/c(=N\N=C\c2coc3ccc(F)cc3c2=O)s1`, the growth was 110%.

On to `O=C(c1ccc(C(F)(F)F)c(Cl)c1)N(Cc1ccc(Cl)cc1)c1ccc(-c2cc(C(F)(F)F)[nH]n2)c(O)c1`, for which the growth is 3.06% (active).

Regarding `C/C(=N\OC(=O)Nc1cccc(Cl)c1)c1ccccc1`, the growth was 99.4%.

On to `C/C(=C\C(=N\N=C(N)N)c1ccc(Cl)cc1)c1ccc(Cl)cc1`, for which the growth was -70.3% (active).

In the case of `O=C(NO)c1ccc(NCc2csc3ccccc23)cc1`, the growth was 71.3%.

Take `C#CC[C@@H]1C[C@]2(C)[C@H]3CC=C4[C@H]5CC(C)(C)CC[C@]5(C(=O)NCCCCN)CC[C@@]4(C)[C@]3(C)CC[C@H]2C(C)(C)[C@H]1OC(C)=O`: the growth was 6.69% (active).

On to `Oc1ccc(Cl)cc1-c1cc(-c2ccccc2Cl)[nH]n1`, for which the growth was 84.7%.

With `CC1C2CCC(C2)C1COCCOCCO` (centres undefined), the growth is 104%.

As to `O=C1C(Cl)=C(N/N=c2/[nH][nH]/c(=N/NC3=C(Cl)C(=O)c4ccccc4C3=O)c3ccccc23)C(=O)c2ccccc21`, the growth was 96%.

For the molecule `COc1ccc(/C=c2\c(=O)n(-c3ccccc3)c3nn4c(n23)=NNC42CCCCC2)cc1`, the growth was 106%.

As for `CCNC(=S)N(Cc1ccccc1)Cc1ccccc1`, the growth is 107%.

As for `N#CC1=C(N)Oc2nc[nH]c(=O)c2C1c1cccs1` (centres undefined), the growth is 103%.

Consider `CCN(C(=O)Nc1cccc2ccccc12)c1ccccc1`, for which the growth was 106%.

As to `COc1ccc(-c2nc(-c3cc(OC)cc(OC)c3)[nH]c2-c2ccc(OC)cc2)cc1`, the growth was 63.8%.
